Calls of active or inactive are those of the source.
What was measured:
Albumin (Bos taurus) = Albumin (Bos taurus) (UniProt P02769); experiment: compounds binding labelled BSA control protein – biochemical, small-molecule microarray, Alexa647 label, 635/667 nm fluorescence, artefact control for SMM control protein annotation, profiling panel (AID 1118); conditions: BSA-A647 binding, fluorescence 635 nm, higher = more signal;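 note: score merges 667 nm emission intensity and signal-to-noise per printed compound spot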
Chain of Albumin (Bos taurus) (P02769 whole entry, looked up): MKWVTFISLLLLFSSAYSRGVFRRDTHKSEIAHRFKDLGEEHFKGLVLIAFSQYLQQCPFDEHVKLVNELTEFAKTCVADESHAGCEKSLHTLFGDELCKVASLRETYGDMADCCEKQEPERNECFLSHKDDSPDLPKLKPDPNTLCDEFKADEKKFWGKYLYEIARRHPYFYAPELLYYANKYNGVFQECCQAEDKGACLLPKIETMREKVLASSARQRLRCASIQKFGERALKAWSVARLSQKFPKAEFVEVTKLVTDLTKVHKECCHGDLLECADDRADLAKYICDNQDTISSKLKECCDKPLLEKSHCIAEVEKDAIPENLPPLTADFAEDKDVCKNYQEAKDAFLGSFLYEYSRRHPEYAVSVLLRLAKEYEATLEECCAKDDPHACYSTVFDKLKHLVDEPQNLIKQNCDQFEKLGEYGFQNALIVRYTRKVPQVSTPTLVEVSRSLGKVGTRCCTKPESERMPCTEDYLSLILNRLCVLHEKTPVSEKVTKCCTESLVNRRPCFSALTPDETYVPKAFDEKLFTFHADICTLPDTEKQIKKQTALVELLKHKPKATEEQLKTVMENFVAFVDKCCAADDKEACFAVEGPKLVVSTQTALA

[1] = probe aXIP binding to arrayed compounds – biochemical, NeuroSMM set, 635/667 nm fluorescence, primary screen (AID 1119); conditions: small-molecule microarray, higher = more signal, called active from +8 up or from −8 down;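 note: probe is the protein aXip251-270 applied at 1 µg/mL to compound-printed slides; binding of probe to printed compounds measured as 667 nm fluorescence plus signal to noise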
[2] = probe aNOTCH3 binding on compound microarray – biochemical, small-molecule microarray, 635/667 nm fluorescence, primary screen (AID 1120); conditions: higher = more signal;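 note: probe is a biotin-tagged antibody raised against NOTCH3 rather than NOTCH3 protein; score merges spot fluorescence near 667 nm with spot signal to noise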
[3] = probe aNOTCH2 binding on compound microarray – biochemical, small-molecule microarray, 635/667 nm fluorescence, primary screen (AID 1121); conditions: higher = more signal;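 note: score merges feature fluorescence read at 667 nm with its signal to noise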
[4] = target: Carbonic anhydrase 2 (Homo sapiens) (UniProt P00918); experiment: compounds binding carbonic anhydrase 2 – biochemical, small-molecule microarray, Alexa647-labelled CAII, profiling panel (AID 1122); conditions: CAII-A647 binding fluorescence, higher = more signal
[5] = COS7 lysate on small-molecule microarray, probe aHis, 635 nm (AID 1123); conditions: COS7 cell lysate, fluorescence, higher = more signal;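 note: z-score combines 667nm fluorescence intensity with signal-to-noise per printed compound spot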
[6] = probe aLAP1 signal on lysate-treated microarray – cell lysate, small-molecule microarray, COS7 lysate, primary screen (AID 1124); conditions: probe aLAP1, fluorescence, higher = more signal;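 note: lysate comes from COS7 cells expressing LAP1 and is applied at 0.3 µg/mL; score merges spot fluorescence near 667 nm with signal-to-noise over triplicate slides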
Sam68 (KHDRBS1) = experiment: compounds binding KHDRBS1 protein – biochemical, small-molecule microarray, 635 nm fluorescence, primary screen (AID 1125); conditions: higher = more signal;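 note: score merges 667 nm channel intensity with signal to noise over triplicate slides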
[7] = tested on: Chordin-like protein 2 (CHRDL2); experiment: compounds binding chordin-like 2 – biochemical, small-molecule microarray, 635 nm fluorescence, primary screen (AID 1126); conditions: fluorescence 635 nm, higher = more signal;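 note: printed compound slides probed with Chrdl2 protein at 4 µg/mL for 1 h at 4 C; score merges 667 nm emission intensity with signal to noise over three replicate slides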
[8] = target: Concanavalin-A (Canavalia ensiformis) (UniProt P02866); experiment: compounds binding concanavalin A lectin – biochemical, small-molecule microarray, Alexa647 label, 635 nm, artefact control for SMM control protein annotation, primary screen (AID 1127); conditions: ConA-A647 binding fluorescence, higher = more signal;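 note: z combines 667 nm emission intensity with signal-to-noise across three replicate slides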
Chain of Concanavalin-A (Canavalia ensiformis) (P02866 whole entry, looked up): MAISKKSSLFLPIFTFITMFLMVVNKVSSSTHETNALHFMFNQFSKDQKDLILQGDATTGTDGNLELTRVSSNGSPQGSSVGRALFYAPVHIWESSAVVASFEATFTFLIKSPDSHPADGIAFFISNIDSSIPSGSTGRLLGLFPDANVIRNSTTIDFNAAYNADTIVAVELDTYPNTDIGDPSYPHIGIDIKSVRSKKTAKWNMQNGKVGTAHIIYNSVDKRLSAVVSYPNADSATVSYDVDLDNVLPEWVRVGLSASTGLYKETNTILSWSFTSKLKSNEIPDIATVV

[9] = compounds binding Alexa647 anti-His antibody – biochemical, small-molecule microarray, 635 nm fluorescence, artefact control for SMM control protein annotation, primary screen (AID 1128); conditions: higher = more signal;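 note: score merges feature fluorescence with signal-to-noise for each printed compound spot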
[10] = tested on: Human papillomavirus type 1a E7 protein (residues 1-88); experiment: HPV1a E7 small-molecule binders, primary screen, biochemical, small-molecule microarray, residues 1-88, 635 nm (AID 1129); conditions: small-molecule microarray binding, fluorescence 635 nm; higher = more signal
[11] = target: Focal adhesion kinase 1 (Homo sapiens) (UniProt Q05397); experiment: PTK2 protein binding on printed compound slides – biochemical, small-molecule microarray, 635/667 nm fluorescence, BSA, DTT, primary screen (AID 1130); conditions: 635 nm fluorescence, higher = more signal;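 note: composite of spot emission at 667 nm and signal to noise over triplicate slides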
Chain of Focal adhesion kinase 1 (Homo sapiens) (Q05397 whole entry, looked up): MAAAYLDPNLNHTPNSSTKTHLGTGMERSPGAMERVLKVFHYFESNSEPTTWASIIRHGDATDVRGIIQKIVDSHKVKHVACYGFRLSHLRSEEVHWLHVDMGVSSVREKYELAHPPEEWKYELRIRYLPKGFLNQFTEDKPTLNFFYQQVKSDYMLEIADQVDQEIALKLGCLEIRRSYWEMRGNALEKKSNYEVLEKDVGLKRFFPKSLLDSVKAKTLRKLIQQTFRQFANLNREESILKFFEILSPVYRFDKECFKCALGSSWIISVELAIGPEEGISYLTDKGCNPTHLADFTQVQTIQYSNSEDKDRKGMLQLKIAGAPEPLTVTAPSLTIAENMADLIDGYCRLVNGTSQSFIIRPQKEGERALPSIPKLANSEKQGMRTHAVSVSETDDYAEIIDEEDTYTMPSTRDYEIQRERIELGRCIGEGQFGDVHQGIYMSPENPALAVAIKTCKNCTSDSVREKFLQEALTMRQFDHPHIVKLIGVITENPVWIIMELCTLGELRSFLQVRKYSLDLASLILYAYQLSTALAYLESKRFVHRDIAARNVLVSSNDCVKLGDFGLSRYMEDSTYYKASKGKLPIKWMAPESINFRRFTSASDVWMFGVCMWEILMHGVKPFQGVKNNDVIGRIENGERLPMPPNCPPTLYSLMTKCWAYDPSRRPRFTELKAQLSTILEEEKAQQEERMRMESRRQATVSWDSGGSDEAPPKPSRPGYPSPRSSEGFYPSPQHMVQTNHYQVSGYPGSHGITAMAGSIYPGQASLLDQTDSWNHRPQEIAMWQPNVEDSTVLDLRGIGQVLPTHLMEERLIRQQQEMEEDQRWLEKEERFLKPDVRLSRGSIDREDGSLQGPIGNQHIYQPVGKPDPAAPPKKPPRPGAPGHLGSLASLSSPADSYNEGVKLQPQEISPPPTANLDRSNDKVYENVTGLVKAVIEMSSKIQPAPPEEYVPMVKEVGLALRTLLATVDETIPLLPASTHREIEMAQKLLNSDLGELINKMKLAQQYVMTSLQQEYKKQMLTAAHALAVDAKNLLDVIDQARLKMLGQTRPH

[12] = tested on: Fibrinogen (Alexa647-labelled); experiment: Alexa647-fibrinogen binding to printed small molecules – biochemical, small-molecule microarray, 635/667 nm fluorescence, artefact control for SMM control-protein annotation, profiling panel (AID 1131); conditions: fibrinogen-A647 binding fluorescence, higher = more signal;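 note: z-score merges 667 nm fluorescence with per-spot signal-to-noise over triplicate slides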
[13] = target: Follistatin (Homo sapiens) (UniProt P19883); experiment: FST protein binding to printed compounds – biochemical, small-molecule microarray, 635/667 nm fluorescence, primary screen (AID 1132); conditions: 635 nm fluorescence, higher = more signal
Chain of Follistatin (Homo sapiens) (P19883 whole entry, looked up): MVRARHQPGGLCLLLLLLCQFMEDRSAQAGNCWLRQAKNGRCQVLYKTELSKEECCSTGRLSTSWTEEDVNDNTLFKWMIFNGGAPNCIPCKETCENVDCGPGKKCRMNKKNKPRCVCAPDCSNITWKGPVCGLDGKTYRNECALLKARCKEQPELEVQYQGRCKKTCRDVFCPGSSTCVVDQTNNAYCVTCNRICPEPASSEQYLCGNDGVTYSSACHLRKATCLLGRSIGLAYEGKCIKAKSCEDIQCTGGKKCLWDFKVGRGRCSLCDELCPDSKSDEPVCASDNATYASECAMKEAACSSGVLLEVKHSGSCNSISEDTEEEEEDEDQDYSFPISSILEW

[14] = target: Fibroblast growth factor 2 (Homo sapiens) (UniProt P09038); experiment: basic fibroblast growth factor binding to printed compounds – biochemical, small-molecule microarray, 635/667 nm fluorescence, primary screen (AID 1133); conditions: FGF2, fluorescence 635/667, higher = more signal
Chain of Fibroblast growth factor 2 (Homo sapiens) (P09038 whole entry, looked up): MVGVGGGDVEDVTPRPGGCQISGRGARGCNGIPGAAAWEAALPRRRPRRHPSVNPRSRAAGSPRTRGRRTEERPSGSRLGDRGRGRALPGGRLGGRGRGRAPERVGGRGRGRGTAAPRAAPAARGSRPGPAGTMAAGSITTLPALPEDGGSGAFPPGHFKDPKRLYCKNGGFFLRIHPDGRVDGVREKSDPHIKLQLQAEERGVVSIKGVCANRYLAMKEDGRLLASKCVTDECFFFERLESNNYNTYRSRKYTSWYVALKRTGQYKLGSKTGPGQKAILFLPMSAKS

[15] = JC-1 mitochondrial potential readout, lung cancer cells – cell-based, A549, JC-1 fluorescence, basal, 24 h, 100 nL, profiling panel (AID 1138); conditions: higher = more signal;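 note: A549 lung adenocarcinoma cells under basal conditions with no added stimulus; test concentration not given here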
Lefty1 = Lefty1 protein binding to printed compounds – biochemical, small-molecule microarray, 635/667 nm fluorescence, primary screen (AID 1139); conditions: fluorescence 635/667, higher = more signal
[16] = tested on: wheat germ agglutinin (Triticum aestivum), Alexa647-labelled; experiment: Alexa647-WGA lectin binding to printed small molecules – biochemical, small-molecule microarray, 635/667 nm fluorescence, artefact control for SMM control-protein annotation, profiling panel (AID 1140); conditions: WGA-A647 binding, 635 nm fluorescence, higher = more signal;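 note: score merges 667 nm feature emission with signal to noise over triplicate slides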
[17] = target: Luciferin 4-monooxygenase (Photinus pyralis) (UniProt P08659); experiment: inhibition of purified Photinus pyralis luciferase – biochemical, luminescence, purified enzyme, 2006 set, primary screen (AID 1141); conditions: purified firefly luciferase, SteadyGlo luminescence, 30 min; higher = more signal, called active from +8 up or from −8 down;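 note: cell-free assay with purified firefly luciferase at 100 ng per well in PBS; test concentration not given here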
Chain of Luciferin 4-monooxygenase (Photinus pyralis) (P08659 whole entry, looked up): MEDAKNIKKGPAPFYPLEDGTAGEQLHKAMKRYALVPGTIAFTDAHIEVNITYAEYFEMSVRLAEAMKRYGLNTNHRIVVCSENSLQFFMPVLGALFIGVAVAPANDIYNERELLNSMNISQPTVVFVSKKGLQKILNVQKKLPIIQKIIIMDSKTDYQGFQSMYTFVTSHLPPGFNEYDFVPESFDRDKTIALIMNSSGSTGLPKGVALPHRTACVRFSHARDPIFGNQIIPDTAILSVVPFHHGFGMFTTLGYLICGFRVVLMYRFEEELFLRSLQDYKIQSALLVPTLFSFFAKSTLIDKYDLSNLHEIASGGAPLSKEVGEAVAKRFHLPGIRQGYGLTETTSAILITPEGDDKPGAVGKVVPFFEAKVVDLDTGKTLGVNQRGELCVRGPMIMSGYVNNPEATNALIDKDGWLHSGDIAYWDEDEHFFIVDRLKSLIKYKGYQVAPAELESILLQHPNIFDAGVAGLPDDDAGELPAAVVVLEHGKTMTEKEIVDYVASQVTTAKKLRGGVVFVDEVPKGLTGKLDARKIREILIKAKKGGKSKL

SMILES	composite z-score (Albumin (Bos taurus))	composite Z-score [1]	composite z-score [2]	composite z-score [3]	composite z-score [4]	composite z-score [5]	composite z-score [6]	composite z-score (Sam68 (KHDRBS1))	composite z-score [7]	composite z-score [8]	composite z-score [9]	composite z-score [10]	composite z-score [11]	composite z-score [12]	composite z-score [13]	composite z-score [14]	z-score [15]	composite z-score (Lefty1)	composite z-score [16]	z-score [17]
O=C1OCCC/C=C\[C@H]2OC34C=CCN(Cn5nnc6ccccc65)C(=O)[C@H]3N(CCO)C(=O)[C@@H]4C12 (stereo not given in full)	0.926	0.605 (inactive)	0.0004	-0.0073	0.987	0.207	0.136	-0.642	-1.89	0.216	0.893	-0.318	-0.344	-1.27	-0.481	-1.36	-0.438	-0.368	0.556	1.27 (inactive)
CC(=O)NCCCC[C@@H]1NC(=O)[C@@H]2C[C@H](C(=O)NCCCCCCNC(=O)CS)[C@H](c3cccc(OCCO)c3)N2C1=O	-0.133	0.405 (inactive)	-0.0996	-0.151	0.561	1.48	0.689	0.825	0.568	0.914	1.23	1.1	0.314	-0.917	1.24	1.59	0.488	0.574	0.379	-0.242 (inactive)
CC(C)(C)OC(=O)CC[C@]1(C(=O)NCC(O)CO)COC(c2ccc(OCCCO)cc2)=N1 (stereo not given in full)	0.693	0.0333 (inactive)	0.0425	-0.106	0.828	2.68	-0.45	0.949	-1.53	0.504	1.97	1.22	0.472	0.936	-0.255	-0.473	-0.328	-0.35	0.879	0.438 (inactive)
CN(C)CCCNC(=O)[C@@]1(c2ccc([N+](=O)[O-])cc2)CC(=O)N(C2CCCCC2)[C@@H]1c1ccc(CO)cc1	0.611	-0.14 (inactive)	-0.0795	-0.146	0.395	1.68	-0.0291	0.819	-0.357	0.282	-0.0406	0.108	-0.221	0.874	0.928	-0.209	1.22	0.401	-0.0351	-0.0244 (inactive)
C=C(/C(=C/C[C@@H](OC(C)=O)c1ccc(OCCO)cc1)c1cnc2ccccc2c1)C(C)C	0.444	-0.199 (inactive)	-0.0362	-0.17	0.425	0.387	-0.0638	0.713	0.159	0.806	0.204	0.408	0.166	-0.59	1.1	0.757	1.04	0.806	0.983	-1.6 (inactive)
CCCCC(O)C1C=CC2C(=O)N(c3ccccc3)C(=O)C2N1Nc1ccccc1F (stereo not given)	0.8	1.54 (inactive)	0.378	0.387	0.747	2.54	0.439	1.12	0.0354	1.13	1.35	1.11	0.527	0.924	0.347	-0.563	0.354	-0.0785	1.2	0.247 (inactive)
CC(=O)N1Cc2ccccc2C[C@@]2(COC(c3ccc(OCCCO)cc3)=N2)C1=O	0.707	-0.151 (inactive)	0.286	0.16	0.669	2.38	0.16	1.3	0.341	1.15	1.93	1.18	0.994	0.842	1.26	0.701	-0.956	0.0786	1.29	-2.19 (inactive)
COCCCN1C(=O)[C@@]2(c3ccc([N+](=O)[O-])cc3)CC(=O)N(C3CCCCC3)[C@@H]2c2ccc(CO)cc21	-0.132	0.0221 (inactive)	-0.207	-0.153	-0.277	0.143	-0.322	0.134	0.778	0.734	0.245	-0.62	-0.101	-0.538	1.14	0.594	-0.39	0.655	-0.0848	-0.302 (inactive)
COCC(=C=CC[C@@H](O)c1ccccc1OCCO)C[C@@H](O)c1cc(Cl)cc(Cl)c1O	0.641	0.103 (inactive)	0.129	-0.14	0.38	1.24	0.822	1.3	0.476	1.08	0.819	1.23	0.14	0.867	1.24	1.21	-0.41	0.666	0.289	-1.02 (inactive)
Cc1ccc(S[C@]2(C(=O)NCCN3CCOCC3)CC(=O)N(Cc3ccccc3Cl)[C@@H]2c2ccc(CO)cc2)cc1	0.429	-0.0407 (inactive)	-0.0362	-0.133	0.686	0.776	0.0897	-0.541	-1.2	-0.199	1.69	-0.516	0.155	-1.85	0.157	-0.536	-0.63	-0.188	0.193	1.58 (inactive)
CCCCCC1=C2CNC(CCC)(C(=O)OC)C=C2C(C)C1=O (stereo not given)	0.912	0.956 (inactive)	0.227	0.153	0.698	1.61	0.448	0.273	-0.723	0.236	-0.252	0.859	0.682	-0.288	-0.249	0.0833	0.424	-0.444	-0.0925	0.443 (inactive)
